Growth data for seven compounds are collected here from PubChem BioAssay (NCI).

Each structure is given as a SMILES string. This is part of a sample that, as a whole, favours compounds with a hit. Of some 83,000 tested, about 20% had one in any assay.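 The test compound was applied at a single concentration to cells in 96-well plates for 48 hours, and percent growth was recorded.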 Values without a mark were called inactive. Activity calls are given as the source filed them. Rule for the calls: active = growth percent below 10; inactive = the rest.

Among the test systems are DU-145 prostate; K-562 leukemia; MALME-3M melanoma; MDA-MB-231 breast; RXF 393 renal; SF-268 CNS; SF-295 CNS; SF-539 CNS; UACC-257 melanoma; M14 melanoma; HCT-15 colon; HT29 colon; SNB-75 CNS; SNB-19 CNS; U251 CNS; PC-3 prostate; SK-MEL-5 melanoma; UACC-62 melanoma; LOX IMVI melanoma; SK-MEL-28 melanoma.
Common to all, as to assay: NCI-60 one-dose screen, 48 h (100 = growth as untreated, 0 = no growth, -100 = all killed)
What all share (settings): 10 µM unless noted

As to `COc1cc(Nc2nc(NCCN)nc3cc[nH]c(=O)c23)cc(OC)c1`, the growth in the assay on DU-145 prostate is 65%; with K-562 leukemia, 75.8%; in the assay with MALME-3M melanoma it was 46.9%; in the assay with MDA-MB-231 breast, 75.7%; in the assay on RXF 393 renal, 58.7%; in the assay with SF-268 CNS it was 77.3%. The growth with SF-295 CNS was 102%; in the assay on SF-539 CNS, 76.3%; in the assay on UACC-257 melanoma, 72.5%; in the assay with M14 melanoma it was 49.7%; in the assay with HCT-15 colon, 102%; with HT29 colon, 73.6%. The growth in the assay with SNB-75 CNS is 90.3%; with SNB-19 CNS, 102%; with U251 CNS it was 85.8%; with PC-3 prostate, 113%; with SK-MEL-5 melanoma, 81.6%; with UACC-62 melanoma, 57.2%. Moreover, the growth in the assay with LOX IMVI melanoma is 51.8%; in the assay on SK-MEL-28 melanoma it was 102%.

Regarding `COc1ccc2c(c1)c(-c1ccc(-c3cn(C)c4ccc(OC)cc34)o1)cn2C`, the growth in the assay with DU-145 prostate is 107%; with K-562 leukemia, 2.25% (active); with MALME-3M melanoma, 80.6%; with MDA-MB-231 breast, 69.1%; in the assay on RXF 393 renal, 66.8%; in the assay with SF-268 CNS, 71.8%. In addition, the growth with SF-295 CNS was 62.2%; with SF-539 CNS, 18%; with UACC-257 melanoma it was 90%; with M14 melanoma it was 71.2%; in the assay on HCT-15 colon it was 56.2%; in the assay with HT29 colon, 72.7%. Also, the growth in the assay with SNB-75 CNS was 71.4%; in the assay on SNB-19 CNS, 33.3%; in the assay on U251 CNS, 15%; with PC-3 prostate, 3% (active); with SK-MEL-5 melanoma, -2.83% (active); with UACC-62 melanoma, 12.4%. The growth was 53.2% in the assay with LOX IMVI melanoma and 83.6% with SK-MEL-28 melanoma.

`O=C(Nc1ccc(Br)cc1F)c1cc(Br)ccc1O`: the growth was 20.9% in the assay with DU-145 prostate; 10.3% in the assay with K-562 leukemia; -26.4% (active) in the assay with MALME-3M melanoma; -38.1% (active) in the assay on MDA-MB-231 breast; -8.01% (active) in the assay with RXF 393 renal; 14.5% in the assay with SF-268 CNS. Besides, the growth with SF-295 CNS is -59.7% (active); in the assay with SF-539 CNS, 9.41% (active); in the assay on UACC-257 melanoma it was -17.2% (active); in the assay on M14 melanoma it was 8.04% (active); with HCT-15 colon it was 4.49% (active); in the assay on HT29 colon it was 59.3%. For the same compound, the growth in the assay on SNB-75 CNS is 1.84% (active); with SNB-19 CNS it was 19.6%; in the assay on U251 CNS it was 13.8%; in the assay with PC-3 prostate it was 11.9%; with SK-MEL-5 melanoma, -93.7% (active); in the assay with UACC-62 melanoma, -31.4% (active). The growth with LOX IMVI melanoma is 6.99% (active); with SK-MEL-28 melanoma, 8.29% (active).

On to `COc1ccc(C2CC(c3ccc(Nc4nc(Nc5ccc(F)cc5)nc(Nc5ccc(Cl)cc5)n4)cc3)=NN2C(C)=O)cc1` (stereo not given), for which the growth was 122% with DU-145 prostate; 114% in the assay on K-562 leukemia; 88.1% in the assay on MALME-3M melanoma; 90.9% in the assay with MDA-MB-231 breast; 86.6% in the assay with RXF 393 renal; 131% in the assay with SF-268 CNS. For the same compound, the growth with SF-295 CNS was 103%; in the assay with SF-539 CNS it was 101%; with UACC-257 melanoma, 98.5%; in the assay with M14 melanoma, 104%; with HCT-15 colon, 93.6%; in the assay on HT29 colon it was 108%. Moreover, the growth was 85.5% with SNB-75 CNS; 79.3% in the assay with SNB-19 CNS; 86.7% in the assay on U251 CNS; 85.2% with PC-3 prostate; 92% with SK-MEL-5 melanoma; 90.6% in the assay with UACC-62 melanoma. For the same compound, the growth in the assay with LOX IMVI melanoma was 105%; with SK-MEL-28 melanoma, 114%.

On to `CNCCCNc1nc2ccccc2c2c(=O)c3cc(OC)ccc3sc12`, for which the growth in the assay on DU-145 prostate is 65.4%; with K-562 leukemia, -20.3% (active); in the assay with MALME-3M melanoma it was 99.4%; in the assay with MDA-MB-231 breast, 20%; in the assay with RXF 393 renal, 63.7%; in the assay with SF-268 CNS it was 77.4%. Also, the growth with SF-295 CNS is 94.7%; in the assay on SF-539 CNS, 66.4%; in the assay on UACC-257 melanoma it was 99.1%; with M14 melanoma, 29.9%; in the assay with HCT-15 colon, 57.5%; in the assay on HT29 colon, 4.95% (active). In addition, the growth in the assay with SNB-75 CNS was 72.6%; in the assay on SNB-19 CNS, 79.3%; in the assay with U251 CNS it was 48.3%; in the assay on PC-3 prostate, 68.8%; with SK-MEL-5 melanoma, 91.6%; with UACC-62 melanoma it was 99.3%. Besides, the figures for the growth with LOX IMVI melanoma and in the assay on SK-MEL-28 melanoma were -38.1% (active) and 103%, respectively.

As to `COc1cc(CCC[P+](c2ccccc2)(c2ccccc2)c2ccccc2)c(OC)c(OC)c1OC`, the growth was 79.6% in the assay on DU-145 prostate; 39.8% with K-562 leukemia; 53.7% with MALME-3M melanoma; 61.5% with MDA-MB-231 breast; 54.2% in the assay with RXF 393 renal; 64.7% in the assay on SF-268 CNS. The growth in the assay with SF-295 CNS was 82.5%; in the assay with SF-539 CNS it was 57.7%; in the assay with UACC-257 melanoma it was 60.7%; with M14 melanoma, 62%; in the assay on HCT-15 colon it was 68.2%; in the assay with HT29 colon, 112%. The growth was 29.7% in the assay on SNB-75 CNS; 78% in the assay on SNB-19 CNS; 77.7% with U251 CNS; 75.6% with PC-3 prostate; 76% with SK-MEL-5 melanoma; 31.1% in the assay with UACC-62 melanoma. Moreover, the growth in the assay on LOX IMVI melanoma was 79.2%; with SK-MEL-28 melanoma it was 74.4%.

On to `Nc1ccc(Sc2ccc([N+](=O)[O-])c3nonc23)cc1`, for which the growth was 97.3% with DU-145 prostate; 26.7% in the assay with K-562 leukemia; 57% in the assay on MALME-3M melanoma; 92.4% in the assay with MDA-MB-231 breast; 104% with RXF 393 renal; 98% in the assay with SF-268 CNS. Besides, the growth was 96.9% with SF-295 CNS; 91.9% in the assay with SF-539 CNS; 86.9% in the assay with UACC-257 melanoma; 88.7% with M14 melanoma; 58.2% in the assay on HCT-15 colon; 70.8% with HT29 colon. In addition, the growth was 90.7% in the assay with SNB-75 CNS; 95.6% with SNB-19 CNS; 90.9% in the assay on U251 CNS; 87.1% in the assay with PC-3 prostate; 88.1% with SK-MEL-5 melanoma; 84.5% in the assay on UACC-62 melanoma. For the same compound, the results for the growth in the assay on LOX IMVI melanoma and in the assay on SK-MEL-28 melanoma were 80.3% and 102%, respectively.
